Structures are written as SMILES. Inconclusive results are not listed. The source made the active and inactive calls. Rule for the calls, unless noted: active = hit-call score of the fitted dose curve at least 0.9, where 1 is the maximum; inactive = score below 0.9.

The nature of assay [1]: ACEA_ER_80hr: ACEA Biosciences xCELLigence Real-Time Cell Analysis on Estrogen Receptor Agonism for Proliferation (AID 2282667; active = hit-call score of the fitted dose curve at least 0.9, where 1 is the maximum). The note with it: T47D proliferation, impedance (xCELLigence), 80 h. Put shortly: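 T47D human breast cells were seeded on electrode plates, monitored overnight, then exposed continuously to compounds in eight-point 1:4 dilutions from 100 uM (max 0.5% DMSO). Impedance-based growth was read at 80 h, fitted upward relative to DMSO.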

A short description of assay [2]: ATG_CRE_CIS: Attagene CIS-FACTORIAL HepG2 Assay for human cAMP Responsive Element (CRE) binding protein 3 (AID 2282926). The note with it: HepG2 CRE cis-reporter, Attagene multiplexed mRNA; actives raise or lower the signal. In short, it runs like this: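 Capillary electrophoresis of 6-FAM-labelled, HpaI-digested PCR products quantified reporter transcripts. These came from HepG2 transiently transfected with cis-element reporters and exposed to test chemicals for 24 hours, with DMSO defining baseline activity.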

Assay [3] deals with CCAAT/enhancer-binding protein beta (Homo sapiens) (UniProt P17676). Description: ATG_C_EBP_CIS: Attagene CIS-FACTORIAL HepG2 Assay for human CCAAT/Enhancer Binding Protein (C/EBP) beta (AID 2282927). The note with it: HepG2 Attagene cis-factorial transcription factor reporter; actives raise or lower the signal. Put shortly:
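Transiently transfected HepG2 (MRTU library, endogenous TF-driven promoters); 24 h dosing; total RNA → oligo(dT) RT → PCR → 6-FAM primer extension → HpaI digest → CE; fit bidirectionally vs DMSO.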

A short description of assay [4]: ATG_CMV_CIS: Attagene CIS-FACTORIAL HepG2 Assay for human CMV (Internal Marker) (AID 2282928).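 Note: endpoint acts as a background internal control marker rather than a target.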 The note with it: HepG2 CMV promoter reporter, transcription factor profiling; actives raise or lower the signal. In short, it runs like this: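 Fluorescence intensity of RT-PCR-derived reporter fragments, resolved by capillary electrophoresis, gives the signal. HepG2 liver cells bearing transfected cis-element reporters were treated 24 h; activity in either direction was fit relative to DMSO-treated controls.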

A short description of assay [5]: ATG_DR4_LXR_CIS: Attagene CIS-FACTORIAL HepG2 Assay for human Liver X Receptor (LXR), DR4 submotif (AID 2282929). The note with it: HepG2 Attagene DR4 cis-reporter, mRNA transcription; actives raise or lower the signal. In short, it runs like this: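 Endogenous factor activity at a DR4 cis-element is read as reporter mRNA in transiently transfected HepG2 cells. Exposure lasts 24 h; transcripts are amplified, fluorescently labelled and sized by capillary electrophoresis, with DMSO as baseline.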

Assay [6] has as its target Aryl hydrocarbon receptor (Homo sapiens) (UniProt P35869). Description: ATG_Ahr_CIS: Attagene CIS-FACTORIAL HepG2 Assay for human Aryl Hydrocarbon Receptor (Ahr) (AID 2282930). The note with it: HepG2 AhR cis-factorial reporter transcription; actives raise or lower the signal. In short, it runs like this: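 Read-out: reporter mRNA quantified by RT-PCR with fluorescent primer extension and capillary electrophoresis. Human HepG2 liver cells carried transfected cis-promoter reporter units and were exposed to chemical for 24 h; gain or loss fitted relative to DMSO.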

The nature of assay [7]: ATG_AP_1_CIS: Attagene CIS-FACTORIAL HepG2 Assay for human Activator Protein 1 (AP-1) (AID 2282931). The note with it: HepG2 Attagene cis-factorial AP-1 reporter mRNA; actives raise or lower the signal. In short, it runs like this: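 Fluorescence of labelled PCR fragments separated by capillary electrophoresis gives reporter mRNA levels. HepG2 with transfected cis-regulated reporter units, 24 h exposure; DMSO serves as baseline for bidirectional curve fits.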

Assay [8] can be described thus: ATG_AP_2_CIS: Attagene CIS-FACTORIAL HepG2 Assay for human Activator Protein 2 (AP-2) (AID 2282932). The note with it: HepG2 AP-2 cis-reporter, Attagene transcription factor profiling; actives raise or lower the signal. In short, it runs like this:
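Liver-derived HepG2 line, cis-reporter system measuring endogenous factors; 24 h dosing; reporter mRNA detected by fluorescent RT-PCR and capillary electrophoresis.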

Assay [9] can be described thus: ATG_BRE_CIS: Attagene CIS-FACTORIAL HepG2 Assay for human Bone Morphogenetic Protein (BMP) Response Element (BRE) (AID 2282933). The note with it: HepG2 BMP response element reporter, Attagene transcription factor profiling; actives raise or lower the signal. In short, it runs like this: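 A HepG2 multiplex reporter system measured inducible reporter mRNA 24 h post-dosing. Detection: RT-PCR, 6-FAM primer extension, HpaI digestion, capillary electrophoresis. Activity fitted bidirectionally relative to DMSO.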

Assay [10] addresses Retinoic acid receptor alpha (Homo sapiens) (UniProt P10276). Description: ATG_DR5_RAR_CIS: Attagene CIS-FACTORIAL HepG2 Assay for human Retinoic Acid Receptor Alpha (RARE), DR5 submotif (AID 2282934).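 For AC50: reporter responds to endogenous RAR alpha beta and gamma in HepG2 not RARA alone.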 The note with it: HepG2 Attagene cis-factorial RARE DR5 reporter, mRNA; actives raise or lower the signal. In short, it runs like this: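 Read-out: DR5-driven reporter transcript measured by RT-PCR, 6-FAM primer extension, HpaI digest and capillary electrophoresis. Human HepG2 liver cells carry transiently transfected cis-element reporter constructs; dosing lasts 24 h. Gain or loss of signal fitted against DMSO baseline.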

Assay [11] addresses Transcription factor E2F1 (Homo sapiens) (UniProt Q01094). Description: ATG_E2F_CIS: Attagene CIS-FACTORIAL HepG2 Assay for human E2F Transcription Factor 1 (AID 2282935). The note with it: HepG2 Attagene cis-reporter, E2F reporter RNA transcripts; actives raise or lower the signal. Put shortly:
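Liver-derived HepG2 cells expressing transfected promoter-driven reporter units received test chemical for 24 hours. Signal gains or losses were fitted bidirectionally against DMSO.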

The nature of assay [12]: ATG_E_Box_CIS: Attagene CIS-FACTORIAL HepG2 Assay for human Enhancer Box (E-box) (AID 2282936). The note with it: HepG2 E-box cis-reporter transcription, actives raise or lower the signal. Put shortly: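 In this cell-based setup, HepG2 cells bearing transfected promoter-driven reporter units were exposed to chemicals for 24 h; reporter transcripts were amplified, 6-FAM-labelled, cut with HpaI and sized by capillary electrophoresis.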

Assay [13] is described as follows: ATG_M_61_CIS: Attagene CIS-FACTORIAL HepG2 Assay for M61 Transcription Factor (Internal Marker) (AID 2282937). The note with it: HepG2 Attagene CIS-FACTORIAL M61 internal marker reporter; actives raise or lower the signal. In short, it runs like this: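 This endpoint serves as an internal background control within a multiplexed HepG2 cis-reporter panel. Cells are exposed for 24 h; reporter mRNA is amplified, fluorescently labelled and sized by capillary electrophoresis, with DMSO as negative control.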

The nature of assay [14]: ATG_EGR_CIS: Attagene CIS-FACTORIAL HepG2 Assay for human Early Growth Response 1 (EGR1) (AID 2282938). The note with it: HepG2 Attagene CIS-FACTORIAL EGR reporter mRNA; actives raise or lower the signal. In short, it runs like this: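 HepG2, transient MRTU transfection (cis promoters), 24 h compound. RNA → RT (oligo-dT) → PCR → 6-FAM labelling → HpaI cut → CE fluorescence. Bidirectional fit, DMSO baseline.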

Assay [15] is described as follows: ATG_ERE_CIS: Attagene CIS-FACTORIAL HepG2 Assay for Estrogen Response Element (ERE) (AID 2282940). The note with it: HepG2 ERE cis-reporter, Attagene RNA transcript; actives raise or lower the signal. In short, it runs like this: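 Human liver cells (HepG2) bearing transiently transfected, promoter-regulated reporter units were exposed 24 h. Reporter mRNA induction was detected by capillary electrophoresis of labelled RT-PCR products and fitted bidirectionally to DMSO.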

The nature of assay [16]: ATG_Ets_CIS: Attagene CIS-FACTORIAL HepG2 Assay for human Erythroblast Transformation Specific (ETS) (AID 2282941). The note with it: HepG2 ETS cis-reporter transcription, actives raise or lower the signal. Put shortly: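 Multiplexed reporter transcript profiling: HepG2, 24 h treatment, total RNA to cDNA, PCR, 6-FAM labelling, HpaI cut, capillary electrophoresis. Gain- or loss-of-signal fitted against DMSO.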

The target of assay [17] is Hepatocyte nuclear factor 3-beta (Homo sapiens) (UniProt Q9Y261). Kind of assay: ATG_FoxA2_CIS: Attagene CIS-FACTORIAL HepG2 Assay for human Forkhead box A2 (FOXA2) (AID 2282942). The note with it: HepG2 cis-reporter transcription factor activity, 24 h; actives raise or lower the signal. In short, it runs like this:
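Cells: HepG2, transient multiplex reporter transfection. Exposure 24 h. Detection: reporter-specific RT-PCR, fluorescent labelling, restriction digest, capillary electrophoresis. Analysis: bidirectional curve fit, DMSO as negative control.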

Assay [18] is described as follows: ATG_FoxO_CIS: Attagene CIS-FACTORIAL HepG2 Assay for human Forkhead box O (FoxO) (AID 2282943). The note with it: HepG2 Attagene cis-reporter, FoxO element, mRNA; actives raise or lower the signal. Put shortly: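 Read-out: fluorescence of 6-FAM-labelled reporter cDNA fragments resolved by capillary electrophoresis. Transiently transfected HepG2 cells were dosed for 24 h; activity fitted in both directions relative to DMSO controls.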

Assay [19] in a line: ATG_GATA_CIS: Attagene CIS-FACTORIAL HepG2 Assay for human GATA Binding Protein (AID 2282944). The note with it: HepG2 GATA cis-element reporter, Attagene multiplex mRNA; actives raise or lower the signal. In short, it runs like this:
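Transfected cis-reporter HepG2 cells were treated with chemicals for 24 hours. Total RNA was then converted to cDNA, amplified with reporter-specific primers and analysed by fluorescent capillary electrophoresis, using DMSO-treated wells as baseline.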

The nature of assay [20]: ATG_M_19_CIS: Attagene CIS-FACTORIAL HepG2 Assay for M19 Transcription Factor (Internal Marker) (AID 2282939). The note with it: HepG2 Attagene CIS-FACTORIAL M19 internal marker reporter; actives raise or lower the signal. In short, it runs like this:
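Chemical-treated HepG2 (24 h) with MRTU constructs; reporter transcripts detected by fluorescent RT-PCR fragment analysis on capillary electrophoresis. Internal background marker, DMSO as baseline.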

Chain of Retinoic acid receptor alpha (Homo sapiens) (P10276 whole entry, looked up): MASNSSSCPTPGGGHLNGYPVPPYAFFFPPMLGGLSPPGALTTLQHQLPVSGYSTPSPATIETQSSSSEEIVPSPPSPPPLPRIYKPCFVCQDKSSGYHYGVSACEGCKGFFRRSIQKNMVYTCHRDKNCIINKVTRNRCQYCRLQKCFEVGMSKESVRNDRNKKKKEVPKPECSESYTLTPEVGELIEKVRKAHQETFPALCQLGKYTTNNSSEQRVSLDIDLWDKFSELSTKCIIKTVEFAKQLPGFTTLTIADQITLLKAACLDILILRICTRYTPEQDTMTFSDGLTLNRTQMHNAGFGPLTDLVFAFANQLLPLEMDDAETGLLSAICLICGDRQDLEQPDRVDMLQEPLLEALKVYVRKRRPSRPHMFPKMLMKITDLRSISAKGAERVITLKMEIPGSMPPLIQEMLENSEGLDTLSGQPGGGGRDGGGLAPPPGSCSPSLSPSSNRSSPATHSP
Chain of Hepatocyte nuclear factor 3-beta (Homo sapiens) (Q9Y261 whole entry, looked up): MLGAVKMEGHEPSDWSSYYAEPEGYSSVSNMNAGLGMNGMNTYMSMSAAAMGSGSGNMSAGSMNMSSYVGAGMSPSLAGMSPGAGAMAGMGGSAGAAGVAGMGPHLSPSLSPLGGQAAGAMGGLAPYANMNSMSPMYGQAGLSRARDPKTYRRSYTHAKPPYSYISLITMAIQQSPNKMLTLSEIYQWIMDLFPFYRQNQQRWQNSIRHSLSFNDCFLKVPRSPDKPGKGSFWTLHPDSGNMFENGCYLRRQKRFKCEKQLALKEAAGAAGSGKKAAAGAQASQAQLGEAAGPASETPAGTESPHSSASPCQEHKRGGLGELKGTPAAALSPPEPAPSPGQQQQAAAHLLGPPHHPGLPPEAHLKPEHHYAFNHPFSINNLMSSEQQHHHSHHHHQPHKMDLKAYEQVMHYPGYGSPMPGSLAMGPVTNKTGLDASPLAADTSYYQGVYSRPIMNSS
Chain of CCAAT/enhancer-binding protein beta (Homo sapiens) (P17676 whole entry, looked up): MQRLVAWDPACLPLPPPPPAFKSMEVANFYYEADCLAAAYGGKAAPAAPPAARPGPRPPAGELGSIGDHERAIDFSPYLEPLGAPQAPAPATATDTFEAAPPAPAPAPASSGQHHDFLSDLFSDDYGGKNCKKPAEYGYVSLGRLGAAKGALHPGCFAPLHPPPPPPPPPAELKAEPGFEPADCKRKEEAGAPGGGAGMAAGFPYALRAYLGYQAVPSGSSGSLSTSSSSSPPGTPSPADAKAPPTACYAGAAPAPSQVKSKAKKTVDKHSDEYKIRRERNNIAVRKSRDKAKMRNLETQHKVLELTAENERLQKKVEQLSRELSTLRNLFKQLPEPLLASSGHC
Chain of Aryl hydrocarbon receptor (Homo sapiens) (P35869 whole entry, looked up): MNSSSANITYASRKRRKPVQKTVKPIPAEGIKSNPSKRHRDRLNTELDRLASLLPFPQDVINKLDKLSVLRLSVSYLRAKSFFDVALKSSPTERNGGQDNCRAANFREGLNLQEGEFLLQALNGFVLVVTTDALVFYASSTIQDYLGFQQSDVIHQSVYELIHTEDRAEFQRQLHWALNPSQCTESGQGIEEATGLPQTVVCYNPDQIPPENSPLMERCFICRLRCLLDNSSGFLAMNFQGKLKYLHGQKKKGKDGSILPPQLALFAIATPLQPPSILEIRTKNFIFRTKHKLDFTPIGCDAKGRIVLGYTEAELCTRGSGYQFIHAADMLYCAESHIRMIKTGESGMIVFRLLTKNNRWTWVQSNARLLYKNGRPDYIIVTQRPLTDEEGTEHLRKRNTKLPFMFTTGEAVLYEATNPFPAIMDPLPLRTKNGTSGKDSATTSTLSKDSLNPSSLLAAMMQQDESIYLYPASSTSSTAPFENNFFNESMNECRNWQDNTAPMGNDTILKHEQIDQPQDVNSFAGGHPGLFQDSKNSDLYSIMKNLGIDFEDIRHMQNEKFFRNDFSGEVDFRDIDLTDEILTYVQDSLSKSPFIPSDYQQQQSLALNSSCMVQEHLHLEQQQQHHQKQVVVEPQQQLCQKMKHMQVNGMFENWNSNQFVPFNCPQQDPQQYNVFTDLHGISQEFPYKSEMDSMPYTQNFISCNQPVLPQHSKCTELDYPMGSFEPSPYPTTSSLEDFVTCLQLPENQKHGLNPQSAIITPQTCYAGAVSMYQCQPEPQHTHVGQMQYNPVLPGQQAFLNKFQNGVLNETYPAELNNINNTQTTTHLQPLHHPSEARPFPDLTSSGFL
Chain of Transcription factor E2F1 (Homo sapiens) (Q01094 whole entry, looked up): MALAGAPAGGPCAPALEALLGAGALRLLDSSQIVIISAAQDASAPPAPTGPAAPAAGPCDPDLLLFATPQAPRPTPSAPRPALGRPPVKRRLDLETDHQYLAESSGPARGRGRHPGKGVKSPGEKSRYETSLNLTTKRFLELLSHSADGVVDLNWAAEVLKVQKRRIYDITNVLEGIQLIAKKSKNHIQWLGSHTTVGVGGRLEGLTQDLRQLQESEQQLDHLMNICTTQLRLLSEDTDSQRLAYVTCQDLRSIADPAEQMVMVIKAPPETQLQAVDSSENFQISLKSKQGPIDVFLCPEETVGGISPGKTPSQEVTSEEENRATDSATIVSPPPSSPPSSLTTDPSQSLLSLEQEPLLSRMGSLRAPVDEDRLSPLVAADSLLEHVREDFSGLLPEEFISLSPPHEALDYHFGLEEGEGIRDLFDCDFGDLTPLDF

The AC50 is the concentration giving half of the maximal activity seen. In the case of `COC(=O)c1ccc(C=O)cc1`, the call in assay [1], in assay [2], in assay [3], in assay [4], in [5] and in assay [7] was inactive. For the same compound, the call in assay [8], in assay [9], in [10], in assay [11], in assay [12] and in assay [13] was inactive. The outcome in assay [14], in assay [15], in [16], in assay [17], in assay [18] and in assay [19] was inactive. Besides, the AC50 in assay [6] was 105 µM (active).
For the compound `CCn1c2ccccc2c2ccccc21`, the compound was called inactive in assay [1], in assay [2], in [3], in assay [5], in [6] and in assay [8]. The outcome in [11], in assay [12], in [13], in assay [14], in assay [15] and in [16] was inactive. In addition, the outcome in [17], in [18] and in [19] was inactive. For the same compound, the AC50 was 57.4 µM (active) in assay [4], 164 µM (active) in assay [7], 159 µM (active) in [9] and 25.8 µM (active) in [10].
Regarding `NC(=O)C(F)(F)C(F)(F)C(F)(F)C(F)F`, the result in assay [1], in assay [2], in assay [3], in [4], in [5] and in assay [6] was inactive. Also, the compound was called inactive in assay [7], in assay [8], in assay [9], in [10], in [11] and in [12]. The compound was called inactive in assay [13], in [14], in assay [15], in assay [16], in assay [17] and in assay [18]. Also, the outcome in [19] was inactive.
Regarding `OCC(O)CC(F)(F)C(F)(F)C(F)(F)C(F)(F)F` (stereo unspecified), the outcome in assay [1], in assay [2], in assay [3], in [4], in assay [5] and in [6] was inactive. Also, the compound was classed as inactive in [7], in [8], in [9], in assay [10], in [11] and in [12]. The outcome in [13], in assay [14], in assay [15], in assay [16], in assay [17] and in assay [18] was inactive. Also, the result in assay [19] was inactive.
Turning to `NC(O)(C(F)(F)F)C(F)(F)F`, the outcome in assay [1], in assay [2], in assay [3], in assay [4], in [5] and in assay [7] was inactive. For the same compound, the call in assay [8], in assay [9], in assay [10], in [11], in [12] and in assay [13] was inactive. For the same compound, the compound was called inactive in [14], in assay [20], in assay [15], in assay [16], in assay [17] and in assay [18]. In addition, in [19], the outcome was inactive. Besides, in assay [6], the AC50 is 126 µM (active).

For the origin of these results see PubChem BioAssay (EPA / NIEHS).
